Results reported in PubChem BioAssay.
Active and inactive are the calls of the source.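 Rule for the calls, unless noted: active = inhibition at or above 50% at 10 µM; inactive = inhibition below 50%.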

Legend:
[1] = inhibitors of TNFa-induced NFkB p65 translocation, primary screen, imaging, HUVEC, MLSMR starter and 10KST1 sets (AID 438;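 active = inhibition above 20% together with a positive visual image hit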;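 note: compound added about 3h40 before a 20 min TNFalpha stimulation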;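 for inhibition: signal is the nuclear over cytoplasmic p65 intensity ratio per well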); conditions: HUVEC TNFa-induced p65 nuclear translocation; cell count: measured here: nuclei count (cytotoxicity indicator), at 2.08 µM; inhibition: at 2 µM, stronger effect = higher value, 0% TNFa-plus-vehicle, 100% no-TNFa wells
[2] = reduction of polyQ htt aggregates in cells – imaging, exon1htt(103Q)mCFP cells, high-content imaging, primary screen (AID 483;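 active = visual image review flags a hit and inhibition of aggregation exceeds 20%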;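 note: compound exposure lasted 3 days before fixation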;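 for nuclei count: percent of the per-plate median nuclei count of sample wells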); conditions: exon1htt(103Q)mCFP cell line, aggregate imaging, at 2 µM; inhibition of aggregation: stronger effect = higher value; nuclei count: measured here: cell count, toxicity
[3] = endothelial E-selectin expression blockers – imaging, HUVEC, immunofluorescence, MLSMR starter and 10KST1 sets, primary screen (AID 487;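 active = visually confirmed hit in the image check and inhibition above 20%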;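 for inhibition: signal is fraction of cell area covered by stained E-selectin grains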;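 for nuclei count: 100% = median nuclei count of all wells on the same plate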); conditions: HUVEC TNFalpha-induced E-selectin immunofluorescence imaging, at 2 µM; inhibition: stronger effect = higher value; nuclei count: measured here: cell number, toxicity
[4] = biological target: Voltage-gated potassium channel subunit beta-2 (Rattus norvegicus) (UniProt P62483); assay: inhibitors of rat Kvbeta2 reductase activity – biochemical, NADPH fluorescence, primary screen (AID 622;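 active = fluorescence slope higher than the sample average by over 3 SD, cut at about -0.22 in these data, passing the limit was not always enough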;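 note: slope of raw intensity against log time taken from 70 to 1610 s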); conditions: recombinant KvBeta, 4-cyanobenzaldehyde reduction, at 10 µM, stronger effect = higher value
[5] = biological target: Voltage-gated potassium channel subunit beta-2 (Rattus norvegicus) (UniProt P62483); assay: enhancers of rat Kvbeta2 NADPH turnover – biochemical, NADPH fluorescence, primary screen (AID 623;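 active = NADPH fluorescence slope more negative than the mean of all samples by about 3 SD, 99.7% confidence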;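 note: fluorescence intensity change per second fitted from 20 to 320 s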); conditions: Recombinant KvBeta, NADPH fluorescence decrease slope, 10 min; at 10 µM; stronger effect = lower value
[6] = biological target: Alpha-2C adrenergic receptor (Homo sapiens) (UniProt P18825); assay: compounds altering alpha2C-coupled GIRK flux – cell-based, HEK293 alpha2C/GIRK1/2, thallium flux, primary screen (AID 624;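 active = fluorescence slope after compound addition differing from the mean of all screened samples at 99.7% confidence, in either direction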;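 note: slope of fluorescence ratio to pre-addition baseline per second over 15 to 24 s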); conditions: thallium flux BTC fluorescence, at 10 µM, actives lie on both sides
[7] = blockers of RIG-like receptor reporter activation – cell-based, Sendai virus stimulus, luciferase, 10K MLSCN set, TLR/RLR signaling modifier project, primary screen (AID 602276); conditions: HEK293 RL24 IRF3 luciferase reporter, at 10 µM, stronger effect = higher value;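 note: firefly luciferase from ISG56 promoter only with Renilla not read in this screen; 0% = Sendai virus plus DMSO and 100% = medium plus DMSO without virus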
[8] = TLR3 IRF3 reporter activation blockers – cell-based, poly I:C stimulus, luciferase, 10K MLSCN set, primary screen (AID 602277;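 active = inhibition of the reporter signal at or above 50%; inactive = inhibition below 50%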); conditions: HEK293-TLR3 RL24 IRF3 luciferase reporter, at 10 µM, stronger effect = higher value

Alpha-2C adrenergic receptor (Homo sapiens), sequence (P18825 whole entry, looked up): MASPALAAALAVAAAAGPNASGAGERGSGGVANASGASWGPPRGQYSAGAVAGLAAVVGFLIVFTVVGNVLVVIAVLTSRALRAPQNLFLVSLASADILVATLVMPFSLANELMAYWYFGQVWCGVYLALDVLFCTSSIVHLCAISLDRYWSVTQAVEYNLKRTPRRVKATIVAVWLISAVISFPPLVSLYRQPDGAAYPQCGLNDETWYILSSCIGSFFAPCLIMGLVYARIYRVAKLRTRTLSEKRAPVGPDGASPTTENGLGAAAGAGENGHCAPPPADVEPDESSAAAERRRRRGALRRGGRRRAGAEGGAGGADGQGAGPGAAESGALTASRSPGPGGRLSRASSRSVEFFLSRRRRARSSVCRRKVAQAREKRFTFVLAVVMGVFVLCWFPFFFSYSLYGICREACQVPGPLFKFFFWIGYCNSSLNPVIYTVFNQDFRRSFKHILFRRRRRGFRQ
Voltage-gated potassium channel subunit beta-2 (Rattus norvegicus), sequence (P62483 whole entry, looked up): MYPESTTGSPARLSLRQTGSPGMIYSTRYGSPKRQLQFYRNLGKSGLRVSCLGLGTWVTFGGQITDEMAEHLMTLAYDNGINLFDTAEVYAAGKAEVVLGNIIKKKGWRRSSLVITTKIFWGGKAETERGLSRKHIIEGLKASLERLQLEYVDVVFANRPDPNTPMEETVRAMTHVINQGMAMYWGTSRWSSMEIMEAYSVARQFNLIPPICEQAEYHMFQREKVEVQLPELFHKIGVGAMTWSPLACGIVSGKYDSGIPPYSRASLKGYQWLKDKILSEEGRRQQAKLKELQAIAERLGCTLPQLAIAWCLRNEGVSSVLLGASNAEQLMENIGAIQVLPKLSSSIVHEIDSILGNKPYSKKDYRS

| SMILES | cell count [1] | inhibition [1] | inhibition of aggregation [2] | nuclei count [2] | inhibition [3] | nuclei count [3] | fluorescence slope [4] | NADPH fluorescence slope [5] | slope [6] | inhibition [7] | inhibition [8] |
| --- | --- | --- | --- | --- | --- | --- | --- | --- | --- | --- | --- |
| CCN(CC)c1ccc(NC(=O)c2nc3nc(C)cc(C(F)F)n3n2)cc1 | 650 | -1.9% (inactive) | 14.6% (inactive) | 98.5% | -10.1% (inactive) | 114% | -0.535 (inactive) | -3.4e-05 (inactive) | 0.00747 (inactive) | 21.5% (inactive) | -6.45% (inactive) |
| O=C(COC(=O)c1cc(-c2ccco2)nc2ccccc12)NCc1ccc2c(c1)OCO2 | 349 | -18.2% (inactive) | -7.7% (inactive) | 54% | 3.4% (inactive) | 108% | -0.407 (inactive) | -1.1e-05 (inactive) | 0.00558 (inactive) | 2.9% (inactive) | 11.8% (inactive) |
| O=C(COc1ccc(Cl)cc1)NCc1nnc(SCC(=O)Nc2ccc3c(c2)OCCO3)o1 | 375 | 0% (inactive) | 4.2% (inactive) | 99.9% | -9.1% (inactive) | 119% | -0.359 (inactive) | -3.4e-06 (inactive) | 0.00522 (inactive) | -4.54% (inactive) | -2.34% (inactive) |
| COc1ccccc1CNC(=O)N[C@@H](Cc1ccccc1)C(=O)O | 602 | 0.9% (inactive) | -15.9% (inactive) | 107% | 31.9% (inactive) | 99.5% | -0.6 (inactive) | -5.1e-05 (inactive) | 0.00621 (inactive) | 12.8% (inactive) | 22.6% (inactive) |
| COc1cccc(NC(=O)N(Cc2ccco2)C(C)c2cccs2)c1 (centres undefined) | 734 | -12.7% (inactive) | -16.2% (inactive) | 103% | -52.3% (inactive) | 114% | -0.469 (inactive) | 2.7e-05 (inactive) | 0.00569 (inactive) | 11% (inactive) | 15.1% (inactive) |
| O=C(CCCNS(=O)(=O)c1ccccc1)NCc1ccco1 | 242 | -6.9% (inactive) | 22.9% (inactive) | 80.7% | 27.9% (inactive) | 80.8% | -0.425 (inactive) | -1.4e-05 (inactive) | 0.00453 (inactive) | 12.9% (inactive) | 10.4% (inactive) |
| CC(=O)N(C(C)=O)c1cccc2c(N(C(C)=O)C(C)=O)cccc12 | 450 | -10.7% (inactive) | 26.2% (inactive) | 44.9% | -28.6% (inactive) | 87.9% | -0.431 (inactive) | -5.3e-05 (inactive) | 0.00429 (inactive) | 12.7% (inactive) | 31.6% (inactive) |
| CS(=O)(=O)N1CCC(C(=O)NCCC2=CCCCC2)CC1 | 427 | 4.2% (inactive) | 8% (inactive) | 100% | -89.9% (inactive) | 106% | -0.382 (inactive) | -2.9e-05 (inactive) | 0.00662 (inactive) | 12.6% (inactive) | 8.24% (inactive) |
| COC(=O)c1cc(OC)c(OC)cc1NC(=O)c1ccc(Br)o1 | 296 | -7.2% (inactive) | -7.5% (inactive) | 95.4% | -91.3% (inactive) | 103% | -0.312 (inactive) | -4.6e-05 (inactive) | 0.00764 (inactive) | 2.63% (inactive) | -5.12% (inactive) |
| O=C1CC(Cc2ccccc2)C(=O)N1CCCn1ccnc1 (centres undefined) | 429 | -4.9% (inactive) | 10.8% (inactive) | 100% | 36.4% (inactive) | 102% | -0.346 (inactive) | -6e-05 (inactive) | 0.00527 (inactive) | 17.7% (inactive) | 25% (inactive) |
| O=C(NC1CCCC1)c1ccc2nc[nH]c2c1 | 427 | 10.2% (inactive) | 0.8% (inactive) | 101% | -41.4% (inactive) | 114% | -0.62 (inactive) | -3.9e-06 (inactive) | 0.00786 (inactive) | 9.91% (inactive) | 13.1% (inactive) |
| CC(=O)c1cccc(NC(=O)CCOc2ccccc2)c1 | 580 | 7.4% (inactive) | 6% (inactive) | 101% | 1.3% (inactive) | 119% | -0.428 (inactive) | 4.3e-05 (inactive) | 0.00322 (inactive) | -37.6% (inactive) | -83.6% (inactive) |
| O=C(CN1C(=O)c2ccccc2S1(=O)=O)NCc1ccccn1 | 643 | 0% (inactive) | -6.2% (inactive) | 90.1% | 5% (inactive) | 119% | -0.61 (inactive) | 4e-06 (inactive) | 0.00685 (inactive) | 13.6% (inactive) | 26.2% (inactive) |
| Nc1nnnn1NCc1cccc(OCc2ccccc2)c1 | 582 | -9.5% (inactive) | 11.2% (inactive) | 64.2% | -2.2% (inactive) | 137% | -0.5 (inactive) | -2.7e-05 (inactive) | 0.00425 (inactive) | 5.03% (inactive) | -6.8% (inactive) |
| O=C(CN1CCN(Cc2ccc3c(c2)OCO3)CC1)Nc1ccc2c(c1)OCCO2 | 248 | -3% (inactive) | 2.7% (inactive) | 75.7% | -19.1% (inactive) | 85.5% | -0.583 (inactive) | -4.2e-05 (inactive) | 0.00576 (inactive) | 0.946% (inactive) | 17.2% (inactive) |
| O=C(CN(C(=O)CCC(=O)Nc1nccs1)c1ccccc1F)NCC1CCCO1 (centres undefined) | 343 | -0.8% (inactive) | 6% (inactive) | 87.3% | -19.4% (inactive) | 124% | -0.609 (inactive) | -1.3e-06 (inactive) | 0.00439 (inactive) | 8.97% (inactive) | 15.4% (inactive) |
| N#Cc1c(NCc2ccccc2)ccnc1NCc1cccnc1 | 720 | 2.9% (inactive) | -8.3% (inactive) | 104% | 67.5% (active) | 80.8% | -0.288 (inactive) | -6.2e-05 (inactive) | 0.00541 (inactive) | -0.363% (inactive) | -44.8% (inactive) |
| COc1ccc(NC(=O)N2CCN(c3nc(-c4cccc(OC)c4)cs3)CC2)cc1 | 564 | -7.5% (inactive) | 8.8% (inactive) | 93.9% | -23.1% (inactive) | 104% | -0.478 (inactive) | -3.3e-05 (inactive) | 0.0039 (inactive) | 2.91% (inactive) | -56.5% (inactive) |
| Cc1ccnc(SCCn2c(N3CCN(Cc4ccccc4)CC3)nc3c2c(=O)[nH]c(=O)n3C)n1 | 665 | -22.3% (inactive) | 0.8% (inactive) | 120% | -36.7% (inactive) | 96.2% | -0.542 (inactive) | -3.1e-05 (inactive) | 0.00641 (inactive) | -0.348% (inactive) | 0.626% (inactive) |
